Experimental data reported in PubChem BioAssay AID720504 (National Center for Advancing Translational Sciences (NCATS), 2013).
About 10,000 (2.8%) of roughly 360,000 compounds were called active. About 4% were inconclusive and are not listed. Calls follow the shape of the dose curve; as a rule, active = well fitted inhibition curve with a large enough effect; inconclusive = small, poorly fitted or top-dose-only effect; inactive = flat fitted curve, though single readings scatter. The list comes from a sample in which actives are over-represented; it also holds similar structures and randomly drawn compounds.

biological target: Serine/threonine-protein kinase PLK1 (Homo sapiens) (UniProt P53350); assay: qHTS for Inhibitors of PLK1-PDB (polo-like kinase 1 - polo-box domain): Primary Screen; conditions: Plk1 PBD binding of FITC phosphopeptide, fluorescence polarization; also: nearly all actives have a fitted effect of over 65% in size; as to max response, negative = inhibition: series mostly up to about 57 µM
Sequence (P53350 whole entry, looked up, the tested form may be a part): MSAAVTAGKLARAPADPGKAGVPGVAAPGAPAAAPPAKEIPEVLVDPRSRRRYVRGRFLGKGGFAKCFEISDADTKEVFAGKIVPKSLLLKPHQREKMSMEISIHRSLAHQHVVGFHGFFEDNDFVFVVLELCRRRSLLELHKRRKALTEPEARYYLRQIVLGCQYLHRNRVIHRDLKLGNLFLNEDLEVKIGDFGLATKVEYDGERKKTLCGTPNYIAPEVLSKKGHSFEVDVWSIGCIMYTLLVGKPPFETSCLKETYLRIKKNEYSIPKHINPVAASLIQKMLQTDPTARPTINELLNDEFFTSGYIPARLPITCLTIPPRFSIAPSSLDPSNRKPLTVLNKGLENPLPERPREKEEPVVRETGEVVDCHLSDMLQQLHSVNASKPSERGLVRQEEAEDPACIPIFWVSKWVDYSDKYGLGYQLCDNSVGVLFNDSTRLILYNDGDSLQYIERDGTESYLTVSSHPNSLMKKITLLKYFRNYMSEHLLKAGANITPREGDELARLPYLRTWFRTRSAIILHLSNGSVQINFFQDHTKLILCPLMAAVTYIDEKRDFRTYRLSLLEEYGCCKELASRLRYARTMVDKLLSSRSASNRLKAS
% is scaled to controls: 0 for no effect and ±100 for the full control effect; potency is read from the fitted curve at half-maximal effect.

SMILES | max response, negative = inhibition | Potency
Cc1ccc(C(=O)N2CCCC2)c(F)c1F |  | 21.2 µM (active)
OCCNc1nc(Nc2ccc(Cl)c(Cl)c2)nc2ccccc12 | -0.568% (inactive) | 
Cc1nc(SCC(=O)N2CC(=O)Nc3ccccc32)c2c(C)c(C)sc2n1 | -1.22% (inactive) | 
CCOc1ccc(S(=O)(=O)N2CCN(C(=S)NCC3CCCO3)CC2)cc1 (stereo unspecified) | 1.52% (inactive) | 
Cn1c(Nc2ccc(F)cc2)nc2cc(-c3ccsc3)sc2c1=O | -9.36% (inactive) | 
CC(C(=O)O)N1C(=O)c2cccc3cccc1c23 (stereo unspecified) | -10.8% (inactive) | 
CC1(C(=O)Nc2ccc3c(c2)OCCO3)CN(S(C)(=O)=O)CC(=O)N1Cc1cccc(F)c1 (stereo unspecified) | -14.7% (inactive) | 
CC(OC(=O)c1cccnc1Cl)C(=O)NC1CCCCC1 (stereo unspecified) | 1.67% (inactive) | 
COc1ccc(C2CC(c3cccs3)=NN2C(=O)CSc2nncs2)cc1OC (stereo unspecified) | -11.3% (inactive) | 
O=c1cc(CO)oc(C(Nc2cccc(C(F)(F)F)c2)c2ccccn2)c1O (stereo unspecified) |  | 26.7 µM (active)
OC[C@@H]1CN(Cc2ccc3c(c2)OCO3)C[C@H](n2cnc3c(NCc4ccco4)ncnc32)O1 | -2.35% (inactive) | 
O=C(O)C(=Cc1ccc([N+](=O)[O-])cc1)CCc1ccccc1 | -6.74% (inactive) | 
O=C1NC[C@H](CCCCN2C[C@H](Cc3ccccc3)N(Cc3ccccc3)C(=O)C2=O)N(CCc2ccc(O)cc2)C1=O | 3.35% (inactive) | 
O=C(CCN1CCN(C/C=C/c2ccccc2)CC1)Nc1ccccc1Cl | -3.16% (inactive) | 
CC1(C)OC(=O)C2=C(CC(c3ccccc3)OC2CCc2ccccc2)O1 (stereo unspecified) | -6.04% (inactive) | 
CCn1c(C(C)NC(=O)c2ccc(C)cc2)n[nH]c1=S (stereo unspecified) | -15.1% (inactive) | 
Cc1ccc2nc(SCc3nnc(-c4ccccc4[N+](=O)[O-])o3)c(C#N)cc2c1 | -9% (inactive) | 
CN(Cc1ccc(C(F)(F)F)cc1)C(=O)[C@H]1O[C@@H](n2cnc3c(N)ncnc32)[C@H](O)[C@@H]1O | -3.67% (inactive) | 
COc1cccc(C(O)c2ncc(-c3ccc4ccccc4c3)[nH]2)c1 (stereo unspecified) | 5.51% (inactive) | 
Nc1nc(CSc2nnnn2-c2ccccc2)nc(Nc2ccccc2)n1 | 0.127% (inactive) | 
CCOc1ccc(NS(=O)(=O)c2ccc(C)c(C(N)=O)c2)cc1 | 1.44% (inactive) | 
Cc1cc(/C=C2/C(=N)N3C(=NC2=O)SN=C3S(C)(=O)=O)c(C)n1-c1ccccc1 |  | 26.7 µM (active)
CCC(C(=O)NCc1cccnc1)n1nc(C)c2sc3ccccc3c2c1=O (stereo unspecified) |  | 26.7 µM (active)
O=C(NCc1ccccn1)[C@@H]1CCCN1C(=O)[C@@H]1CCCN1C(=O)c1ccccc1 | -3.01% (inactive) | 
O=C(CC(n1cncn1)C(Cl)(Cl)Cl)c1ccc([N+](=O)[O-])cc1 (stereo unspecified) |  | 23.8 µM (active)
CCc1nc2ccc(C(=O)NC3CCN(Cc4ccccc4)CC3)cn2c1N(CC)CCOC | -18.3% (inactive) | 
